Only some compounds are listed: those with a hit (about 3.8% of all), similar ones and a draw of the others.
Nrf2 block – blocks Nrf2 signaling; AID 504444; Potency, µM (highest dose often 46 µM), inactives show at the highest dose activity change, negative = inhibition, usual class: inhibitors; 360,000 tested, 2.1% active; A549 ARE-Fluc reporter, luciferase luminescence, 18-24 h; also: % is scaled to controls: 0 for no effect and ±100 for the full control effect; nearly all actives have a fitted effect of over 60% in size
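Nrf2 activity is the BugLite luminescence, read 15 min after reagent at room temperature, following CellTiter-Fluor cytotoxicity readout (30 min, 37C). Compound titrations were applied for 18-24 h to 5000 A549 ARE_Fluc cells/well in 5% FBS OPTI-MEM.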
A549 viability – counter-screen for Nrf2 inhibitors: cytotoxicity in A549 cells. 390,000 tested, 0.16% active. Potency, µM (doses to about 46 µM), for the others: at the highest dose activity change, negative = cytotoxicity, hits mostly inhibitors. A549 ARE-Fluc cells, CellTiter-Fluor viability, 18-24 h. AID 504648; also: % is scaled to controls: 0 for no effect and ±100 for the full control effect
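Cytotoxicity counterscreen: CellTiter-Fluor fluorescence was measured in A549 ARE_Fluc cells after 18-24 h of compound exposure in a concentration series. The subsequent BugLite luminescent read reports ARE-luciferase activity.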
ELG1 repair inh – inhibitors of ELG1-dependent DNA repair in HEK293T cells; HEK293T ELG1-luciferase reporter, luminescence, 16 h; DNA damage induced by 5-fluorouridine; Potency, µM (highest dose often 46.1 µM), for the others: top-dose activity change, negative = inhibition, hits mostly inhibitors; 330,000 tested, 2.3% active; also: % is scaled to controls: 0 for no effect and ±100 for the full control effect; nearly all actives have a fitted effect of over 55% in size
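Luminescence from the luciferase reporter, measured 30 min after ONE-Glo reagent at room temperature, was the read-out. Beforehand, 2,000 cells per well were exposed for 16 hr at 37 °C to 5-fluorouridine together with compound or vehicle.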
IDH1 R132H inh – blocks human mutant IDH1 R132H enzyme. O75874. IDH1-R132H enzyme, NADPH consumption, diaphorase/resazurin fluorescence. Potency, µM (highest dose often 76.6 µM), for inactives: at the highest dose activity change, negative = inhibition, most hits filed as inhibitors. 390,000 tested, 0.093% active; also: % is scaled to controls: 0 for no effect and ±100 for the full control effect; nearly all actives have a fitted effect of over 65% in size
Target sequence (O75874 whole entry R132H, stated change not applied): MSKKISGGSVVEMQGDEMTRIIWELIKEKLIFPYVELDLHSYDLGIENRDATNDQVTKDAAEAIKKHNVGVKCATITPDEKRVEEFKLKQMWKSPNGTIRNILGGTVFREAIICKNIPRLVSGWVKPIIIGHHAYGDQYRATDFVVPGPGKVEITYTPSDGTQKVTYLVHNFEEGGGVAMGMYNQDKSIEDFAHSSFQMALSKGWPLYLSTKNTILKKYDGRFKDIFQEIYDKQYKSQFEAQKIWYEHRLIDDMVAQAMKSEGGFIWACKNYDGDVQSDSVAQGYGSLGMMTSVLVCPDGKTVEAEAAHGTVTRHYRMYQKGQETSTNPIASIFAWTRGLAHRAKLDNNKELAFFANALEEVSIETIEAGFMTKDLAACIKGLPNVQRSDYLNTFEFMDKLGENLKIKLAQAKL
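IDH1-R132H (0.5 ug/mL) preincubated 30 min with compound, then NADPH (0.016 mM) and alpha-KG (2 mM) added; 80 min at RT, pH 7.5. Remaining NADPH coupled via diaphorase/resazurin to fluorescence (540/590 nm); concentration-response curves normalized to no-enzyme control.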
Nrf2 activator – activates Nrf2 signaling. 410,000 tested, 0.31% active. AREc32 ARE-luciferase reporter (MCF7-derived line), luminescence, 24 h. AID 624171. Potency, µM (highest dose often 46.1 µM), for inactives: at the top dose activation, hits mostly activators; also: % of control where 0% means no effect; nearly all actives have a fitted effect of over 65% in size
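Reporter line AREc32 (ARE-Fluc), seeded overnight in OPTI-MEM with 5% FBS; compound pin-transferred, 24 hr at 37 deg C, 5% CO2; luminescent read-out.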
An asterisk follows results filed as active; [ ] = another dose, or the depositor's remark. Calls follow the shape of the dose curve; as a rule, active = well fitted curve in the direction sought with a large enough effect; inconclusive = small, poorly fitted or top-dose-only effect, or another doubt; inactive = no such curve, though single readings can be large; an effect the other way counts as inactive or inconclusive. Potency is read from the fitted curve at half-maximal effect.

For CNc1ccccc1C(C)(C)c1cc(-c2ccc(F)cc2)no1 the results were Nrf2 block 8.2µM*, A549 viability -15%, ELG1 repair inh inconclusive, IDH1 R132H inh 5% and Nrf2 activator -1%[9.22 µM].
Screening O=C1CSC(c2ccccc2Cl)N1 (stereo not drawn) returned Nrf2 block -22%, A549 viability -1%, ELG1 repair inh 0%, IDH1 R132H inh 0% and Nrf2 activator 0%.
For CCOC(=O)Nc1ccc2c(COC(=O)CN(C)S(=O)(=O)c3ccc(C)cc3)cc(=O)oc2c1 the results were Nrf2 block 5%, A549 viability -1%, IDH1 R132H inh 6% and Nrf2 activator 0%.
Screening O=C(C1CCCN(S(=O)(=O)c2ccc(Br)s2)C1)N1CCCCCC1 (stereo not drawn) returned A549 viability 4%, IDH1 R132H inh 1% and Nrf2 activator 0%.
`Cc1ccc(S(=O)(=O)c2cn(CC(=O)Nc3ccccc3)c3cc4c(cc3c2=O)OCO4)cc1` gave Nrf2 block 7%, A549 viability 4%, IDH1 R132H inh -7% and Nrf2 activator 1%.
`CCC(C)Cn1c(C)nc2ccccc21` (stereo not drawn) gave Nrf2 block inconclusive, A549 viability 1%, ELG1 repair inh 9.2µM*, IDH1 R132H inh 2% and Nrf2 activator 0%.
For COc1ccc2nc(SCC(=O)N3CC(=O)Nc4ccccc43)c(C#N)cc2c1 the results were Nrf2 block -17%, A549 viability -22%, ELG1 repair inh 16µM*, IDH1 R132H inh 8% and Nrf2 activator 2%.
Screening COc1ccc(C#Cc2cnc(Cl)c3cncnc23)cc1OC returned Nrf2 block 1% and A549 viability 10%.
CCOc1ccc2nc(NCCCNC(=O)c3cc(OC)c(OC)c(OC)c3)c(C#N)cc2c1 was read as Nrf2 block 19%, A549 viability inconclusive, ELG1 repair inh 6.5µM*, IDH1 R132H inh -7% and Nrf2 activator 0%.
For Cc1cc(C)n(-c2nc(Nc3ccccc3)nc(-n3nc(C)cc3C)n2)n1 the results were Nrf2 block -6%, A549 viability -2%, ELG1 repair inh -1%, IDH1 R132H inh 0% and Nrf2 activator 0%.
Screening CSc1ccc(CN2CCN(C(=O)CC(C)C)CC2)cc1 returned Nrf2 block 26µM*, A549 viability 0%, ELG1 repair inh inconclusive, IDH1 R132H inh 0% and Nrf2 activator -1%.
`Cc1ccc(S(=O)(=O)N2CCOC2CNC(=O)C(=O)NCCCc2ccccc2)cc1` (stereo not drawn) gave Nrf2 block 21µM*, A549 viability 0%, ELG1 repair inh inconclusive, IDH1 R132H inh 1% and Nrf2 activator 0%.
Screening CC/C(=N\Nc1ccc([N+](=O)[O-])cc1)c1ccccc1 returned Nrf2 block 21µM*, A549 viability inconclusive, ELG1 repair inh inconclusive, IDH1 R132H inh 23% and Nrf2 activator -1%.
Screening Cc1cccc(C(=O)NCCc2ccccc2)c1 returned Nrf2 block inconclusive, A549 viability 5%, ELG1 repair inh inconclusive, IDH1 R132H inh -3% and Nrf2 activator 0%.
For CN(C)c1ccc(/C=C/c2ccc3ccccc3[n+]2C)cc1 the results were Nrf2 block 15µM*, A549 viability 23µM*, ELG1 repair inh inconclusive, IDH1 R132H inh 9% and Nrf2 activator -2%.
`CCOC(=O)c1c(C)oc2c1c(C=NCc1ccccn1)c(O)c1ccccc12` gave Nrf2 block inconclusive, A549 viability inconclusive, ELG1 repair inh 18µM*, IDH1 R132H inh 0% and Nrf2 activator 1%.
Screening CCC(=O)N1CC2(CC(c3cccc(NC(=O)COc4ccc(Cl)cc4)c3)=NO2)C[C@@H]1C(N)=O (stereo partly drawn) returned ELG1 repair inh -10%.

Bioassay records from PubChem BioAssay.
